High-throughput results (PubChem BioAssay)
This is one part of a sample in which hits are shown more often than they occur.
HCMV NEC inh: inhibitors of HCMV UL50-UL53 interaction, biochemical, HTRF | AID 1918969, 2023 | hit rate 0.15% among 190,000 | inhibition, % (concentration not given with the values) | HCMV UL50-UL53 nuclear egress complex (human cytomegalovirus) | normalized percent inhibition; in the data active = inhibition above about 27%, passing the limit was not always enough
Sa helicase inh: inhibitors of S. aureus replicative helicase, primary screen, biochemical, fluorescence unwinding readout; replicative DNA helicase (DnaC/DnaB), Staphylococcus aureus; purified S. aureus helicase, fluorescence unwinding assay; inhibition, % (concentration not given with the values); hit rate 0.05% among 120,000; in the data active = inhibition above about 25%, passing the limit was not always enough
Sa growth 42C: S. aureus growth inhibition at 42 and 30 °C, primary screen, LtaS inhibitor project, RN4220, two temperatures; OD600, 20 h, 42 °C; stronger effect = lower value; relative growth, % (concentration not given with the values); hit rate 0.53% among 170,000; AID 720641, 2013;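 active = relative growth at most 50% at the other temperature and 20+ points below 30 °C, or under 10% at both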
Hits are given with their value; . = inactive; / = no result shown.

SMILES	HCMV NEC inh	Sa helicase inh	Sa growth 42C
O=c1/c(=C/c2ccccc2)sc2nc(-c3ccccc3)nn12	/	.	.
O=S(=O)(c1ccc(F)cc1)N1CCc2ccccc21	.	.	/
CC(C)N1CCc2c(sc(NC(=O)C3=COCCO3)c2C(N)=O)C1	.	42	.
CO[C@H]1C=CO[C@@]2(C)Oc3c(C)c(O)c4c(O)c(c(C=NN5CCN(C6CCCC6)CC5)c(O)c4c3C2=O)NC(=O)C(C)=CC=C[C@H](C)[C@H](O)[C@@H](C)[C@@H](O)[C@@H](C)[C@H](OC(C)=O)[C@@H]1C	/	/	3.9
Cc1cccc(OC(=O)c2cc(-c3ccc4c(c3)OCCO4)on2)c1C	.	/	0.1
C(=Nc1cccnc1)c1c[nH]c2ccccc12	.	.	8.3
Cc1sc2nc(SCC(=O)NC3CCCCC3)[nH]c(=O)c2c1C	.	.	.
Cc1ccc(-c2ccc(O)cc2)cc1	.	.	47
O=C(CSc1ncnc2sc3c(c12)CCC3)Nc1ccccc1C(F)(F)F	.	/	/
Cc1ccccc1OC(=O)c1cc(-c2ccc3c(c2)OCCO3)on1	.	/	.
COc1ccc2[nH]c3c(c2c1)CCn1c-3nc2sc3c(c2c1=N)CCCC3	.	/	/
CO[C@H]1/C=C/O[C@@]2(C)Oc3c(C)c(O)c4c(O)c(c(C=NN5CCN(C)CC5)c(O)c4c3C2=O)NC(=O)/C(C)=C\C=C\[C@H](C)[C@H](O)[C@@H](C)[C@@H](O)[C@@H](C)[C@H](OC(C)=O)[C@@H]1C	.	/	/
COc1cc2c(cc1OC)CN(C(=O)c1ccc(Cl)c(S(=O)(=O)NCc3ccco3)c1)CC2	.	.	.
Cc1ccc(Nc2nc(C)c3nc(C)n(-c4ccc(C)cc4)c3n2)cc1	.	/	/
CCN(CC)c1ccc2nc3c(nc2c1)C(=O)c1ccccc1C3=O	64	.	.
Nn1c(Cc2ccccc2F)nnc1SCc1cc(=O)oc2cc(O)c(O)cc12	.	55	.
CN(C)CCc1cc2c(c3c1ccc1ccccc13)OCO2	/	45	.
O=C(Oc1ccccc1Br)c1cc(-c2ccc3c(c2)OCCO3)on1	.	/	/
Cn1c(SCc2cc(=O)oc3cc(O)c(O)cc23)nc2ccccc21	.	67	.
CC(=O)[C@]1(O)Cc2c(O)c3c(c(O)c2[C@@H](O[C@H]2C[C@H](N)[C@H](O)[C@H](C)O2)C1)C(=O)c1ccccc1C3=O	.	/	0.4
Cc1csc(SCc2ccccc2C(=O)OCC(=O)Nc2nnc(-c3ccccc3)o2)n1	.	.	.
O=C(Oc1cccc2cccnc12)c1ccc(NS(=O)(=O)c2cccc3cccnc23)cc1	.	/	/
O=c1nc(SCc2ccc(F)cc2)c2c(n1C1CCCCC1)CCC2	.	/	/
O=C(Nc1c[nH]c2ccccc12)N1CCOCC1	.	.	3.5
O=C1NCCc2c1[nH]c1c(Br)cc3c(c21)OCCO3	.	/	/
SMILES	HCMV NEC inh	Sa helicase inh	Sa growth 42C
CCN(CC)C(=O)Oc1ccccc1	.	.	.
Cc1ccc(C)n1-c1ccc(C(=O)Nc2nccs2)cc1	.	.	.
O=C(NCCc1ccccc1)c1nnc(-c2ccc3c(c2)OCO3)o1	.	.	.
CCOC(=O)C1CCN(S(=O)(=O)c2cc3c(cc2Br)CCN3C(=O)C2CC2)CC1	.	/	/
COC(=O)CN(C#N)c1nc(NCc2ccccc2)nc(OC)n1	54	/	/
CN(C(=O)CN1CCN(c2ccccc2O)CC1)c1ccccc1	.	.	.
O=S1(=O)C=C(Sc2nnnn2-c2ccccc2)c2ccccc21	.	.	-1.7
Cc1ccc(-n2c(=O)c3cccnc3n2CC(=O)NCc2ccccc2Cl)cc1C	.	.	.
O=C(Oc1cccc2cccnc12)c1cc(C(F)(F)F)cc(C(F)(F)F)c1	/	/	1.3
Cc1nnc(SCC(=O)NC2CCCCCC2)[nH]c1=O	.	.	0.2
CSc1nnc(COc2cccc(C)c2)n1C	.	.	.
CCn1cc(C(=O)O)c(=O)c2cc(F)c(F)cc21	/	.	.
CCSc1nsc(NC(=O)Nc2cccc(F)c2)n1	.	.	-0.7
CCC1OC(=O)C(C)C(OC2C[C@@](C)(OC)C(O)C(C)O2)C(C)C(OC2OC(C)CC(N(C)C)C2O)[C@](C)(O)CC(C)CN(C)C(C)C(O)[C@]1(C)O (some centres undefined)	.	/	/
O=C(Oc1ccccc1OC(=O)c1ccccc1)c1ccccc1	/	.	.
Cc1c(CN2CCc3c(c(C(=O)NC4CCCC4)nn3CC(C)C)C2)c(=O)n(-c2ccccc2)n1C	.	/	/
Nn1c(SCc2cc(=O)oc3cc(O)c(O)cc23)nnc1-c1ccncc1	.	.	.
CCc1cccc2c1=NC(=O)C=2c1c(C)[nH]n(-c2ccccc2)c1=O	.	.	.
CN1C(=O)c2cc(C(=O)N3CCN(C4CCCCC4)CC3)nn2CC1(C)C(=O)NC1CCCC1 (centres undefined)	.	/	/
Cc1cc2c(n1-c1ccc(C(=O)NC(C)c3ccccc3)cc1)CCCC2 (centres undefined)	/	.	.
O=C(C1CCN(S(=O)(=O)c2cccc3nonc23)CC1)N1CCCC1	.	.	.
O=C1c2ccccc2-c2nc3nonc3nc21	.	.	.
Cc1ccc(-n2ccn3c(CCCC(=O)N4CCN(c5ccccn5)CC4)nnc3c2=O)cc1C	.	/	/
CCOC(=O)N1CCC(NC(=O)C2CCCN(c3ncnc4c3sc3cccc(F)c34)C2)CC1 (centres undefined)	/	.	.
Cc1nn(CO)c(C)c1Sc1ccc(Br)cc1	/	.	18
SMILES	HCMV NEC inh	Sa helicase inh	Sa growth 42C
O=C(Oc1ccccc1Cl)c1cc(-c2ccc3c(c2)OCCO3)on1	.	/	-0.1
CSc1ncccc1C(=O)Nc1ccccc1C	/	.	.
COc1ccccc1C(=O)On1c(C)nc2ccccc2c1=O	31	/	/
COc1ccc(CCNS(=O)(=O)c2ccc3c(c2)CCN3C(=O)C2CCC2)cc1OC	.	.	.
O=C(CSc1oc(-c2ccco2)nc1S(=O)(=O)c1ccc(Cl)cc1)NC1CCCCC1	/	.	.
CCn1c(SCc2cc(=O)oc3cc(O)ccc23)nc2ccccc21	.	.	.
CCn1cc(C(=O)O)c(=O)c2cc(F)c(N(C)CCc3ccc(OC)c(OC)c3)cc21	.	.	0.0
O=C(NC1(O)C(=O)c2ccccc2C1=O)c1cnn(-c2ccccc2)c1C(F)(F)F	.	/	.
Nc1nc(N2CCOCC2)ncc1S(=O)(=O)c1ccc(C(F)(F)F)cn1	.	.	.
CC1=C(C#N)C(c2ccccc2N2CCOCC2)C2=C(CCCC2=O)N1 (centres undefined)	.	/	.
CN(C)c1ccc(C2=CC=CC(=C3C=CC(=[N+](C)C)C=C3)O2)cc1	/	74	2.5
O=C(Oc1cccc2cccnc12)c1cccc(F)c1	.	.	1.6
CCCC(=O)Oc1c[nH]c2ccccc12	.	/	3.9
O=C1c2ccccc2-c2nc3ccccc3nc21	.	.	5.6
c1ccc(-n2nnnc2SSc2nnnn2-c2ccccc2)cc1	.	.	.
CCOC(=O)C(Sc1nc(C)cc(=O)[nH]1)c1ccccc1 (centres undefined)	.	.	.
